For part of these data: Potency and affinity values are given separately. The source made the active and inactive calls. Where a call stands in place of a potency, no number is given. Unless noted, no rule for the calls is given here.
Legend:
[1] = target: Cell division control protein 42 homolog (Homo sapiens) (UniProt P60953); test: activated mutant Cdc42 GTP-binding inhibitors, dose response, biochemical, multiplex bead flow cytometry, Bodipy-FL-GTP (AID 1333;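 active = fitted half-maximal concentration within the tested dose range, moderate curve steepness, a statistically real signal drop, and little compound fluorescence or tag-binding interference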)
Cell division control protein 42 homolog (Homo sapiens), sequence (P60953 whole entry, looked up): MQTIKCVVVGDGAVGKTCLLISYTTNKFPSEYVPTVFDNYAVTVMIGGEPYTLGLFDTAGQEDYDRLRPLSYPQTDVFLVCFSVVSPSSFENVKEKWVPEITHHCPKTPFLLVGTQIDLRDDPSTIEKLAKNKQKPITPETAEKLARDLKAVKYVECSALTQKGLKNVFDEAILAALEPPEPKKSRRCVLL

[2] = target: Cell division control protein 42 homolog (Homo sapiens) (UniProt P60953); test: wildtype Cdc42 GTP-binding inhibitors, dose response, biochemical, multiplex bead flow cytometry, Bodipy-FL-GTP (AID 1334;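 active = fitted half-maximal concentration within the tested range, moderate curve steepness, significant signal drop, and little compound fluorescence or bead-linkage interference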); settings: bead-based flow cytometry, Bodipy-FL-GTP binding to GST-Cdc42; at 100 µM (top of the series) unless noted
[3] = target: GTPase HRas (Homo sapiens) (UniProt P01112); test: inhibitors of GTP binding to wildtype Ras, dose response, biochemical, multiplex bead flow cytometry (AID 1335;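 active = fitted half-maximal concentration within 10 nM to 100 µM, steepness 0.5 to 2, significant signal drop, low assay interference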); settings: bead-based flow cytometry, Bodipy-GTP binding to GST-Ras; at 100 µM (top of the series) unless noted
GTPase HRas (Homo sapiens), sequence (P01112 whole entry, looked up): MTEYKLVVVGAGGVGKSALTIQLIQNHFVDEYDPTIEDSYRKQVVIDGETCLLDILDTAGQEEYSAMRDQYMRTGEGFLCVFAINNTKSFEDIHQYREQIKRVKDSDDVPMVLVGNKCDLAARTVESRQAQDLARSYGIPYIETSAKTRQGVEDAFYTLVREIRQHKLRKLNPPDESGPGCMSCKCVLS

[4] = test system: Ras-related protein Rab-7a (dog), GTP binding; test: Rab7 GTP binding inhibitors, potency, dose response, biochemical, wildtype, multiplex bead flow cytometry (AID 1336)
[5] = target: Ras-related C3 botulinum toxin substrate 1 (Homo sapiens) (UniProt P63000); test: wildtype Rac1 GTP binding inhibitors, dose response, biochemical, multiplex bead flow cytometry (AID 1340;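 active = dose curve with midpoint inside tested range, moderate steepness, plateau gap beyond fit error, low compound glow and bead-link interference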); settings: GST-Rac1 beads, Bodipy-FL-GTP binding; at 100 µM (top of the series) unless noted
[6] = target: GTPase HRas (Homo sapiens) (UniProt P01112); test: activated Ras mutant GTP binding inhibitors, dose response, biochemical, multiplex bead flow cytometry (AID 1341;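 active = dose-response curve with midpoint inside the tested range, moderate steepness, significant amplitude and little compound fluorescence or bead-attachment interference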;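 also: GST-tagged constitutively activated Ras mutant immobilized on beads and multiplexed with other GTPases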)

With `Nc1nn2c(-c3ccccc3)cc(=O)[nH]c2c1N=Nc1ccc(O)cc1` the outcome [1] was “inactive”, the fluorescence, percent of control (lower = inhibition) [2] was 33.3% and the GTP binding, percent of control [3] was 75.4%. The outcome [4] was “inactive”, the GTP binding signal, raw median fluorescence (lower = inhibition) (MCF (arbitrary fluorescence units)) [5] was 188 and the outcome [6] was “inactive”.

With `CCCCCN1CC(O)=C(c2nc(-c3ccc(Cl)cc3)cs2)C1=N` the outcome [1] was “inactive”, the fluorescence, percent of control (lower = inhibition) [2] was 88.4% and the GTP binding, percent of control [3] was 167%. The outcome [4] was “inactive”, the GTP binding signal, raw median fluorescence (lower = inhibition) (MCF (arbitrary fluorescence units)) [5] was 184 and the outcome [6] was “inactive”.

With `Cc1ccc(Nc2c(F)c(F)c(F)c(F)c2C(=O)O)cc1` the outcome [1] was “inactive”, the fluorescence, percent of control (lower = inhibition) [2] was 84.8% and the GTP binding, percent of control [3] was 106%. The outcome [4] was “inactive”, the GTP binding signal, raw median fluorescence (lower = inhibition) (MCF (arbitrary fluorescence units)) [5] was 74 and the outcome [6] was “inactive”.

With `CC(=O)c1ccc(N2CCN(C(=O)c3ccc4c(=O)n(-c5ccccc5)c(=O)[nH]c4c3)CC2)cc1` the outcome [1] was “inactive”, the fluorescence, percent of control (lower = inhibition) [2] was 35.7% and the GTP binding, percent of control [3] was 84.8%. The outcome [4] was “inactive”, the GTP binding signal, raw median fluorescence (lower = inhibition) (MCF (arbitrary fluorescence units)) [5] was 304 and the outcome [6] was “inactive”.

In the case of `COc1ccc(S(=O)(=O)Cc2ccc(C(=O)N3CCN(c4cc(Cl)ccc4C)CC3)o2)cc1`, the outcome [1] is reported as “inactive”, the fluorescence, percent of control (lower = inhibition) [2] is reported as 35.1% and the GTP binding, percent of control [3] is reported as 57.4%. The outcome [4] was “inactive”, the GTP binding signal, raw median fluorescence (lower = inhibition) (MCF (arbitrary fluorescence units)) [5] was 148 and the outcome [6] was “inactive”.

For `O=C(CCl)Nc1cccn2ncnc12`, the outcome [1] was “inactive”, the fluorescence, percent of control (lower = inhibition) [2] was 37.7% and the GTP binding, percent of control [3] was 83%. For the same compound, the outcome [4] was “inactive”, the GTP binding signal, raw median fluorescence (lower = inhibition) (MCF (arbitrary fluorescence units)) [5] was 274 and the outcome [6] was “inactive”.

`CCOC(=O)Cn1nnnc1CN(Cc1cccs1)Cc1cc2cc(C)cc(C)c2[nH]c1=O` was tested, and the outcome [1] was “inactive”, the fluorescence, percent of control (lower = inhibition) [2] was 81.6% and the GTP binding, percent of control [3] was 161%. The outcome [4] was “inactive”, the GTP binding signal, raw median fluorescence (lower = inhibition) (MCF (arbitrary fluorescence units)) [5] was 171 and the outcome [6] was “inactive”.

For `COc1cc(/C=N/NC(=O)CN(Cc2ccccc2)S(=O)(=O)c2ccc3c(c2)OCCO3)ccc1O`, the outcome [1] was “inactive”, the fluorescence, percent of control (lower = inhibition) [2] was 40.1% and the GTP binding, percent of control [3] was 52.5%. For the same compound, the outcome [4] was “inactive”, the GTP binding signal, raw median fluorescence (lower = inhibition) (MCF (arbitrary fluorescence units)) [5] was 126 and the outcome [6] was “inactive”.

With `COc1ccc(-n2c(C)cc(/C=C3/SC(=S)N(C)C3=O)c2C)cc1` the outcome [1] was “inactive”, the fluorescence, percent of control (lower = inhibition) [2] was 76.1% and the GTP binding, percent of control [3] was 85.8%. The outcome [4] was “inactive”, the GTP binding signal, raw median fluorescence (lower = inhibition) (MCF (arbitrary fluorescence units)) [5] was 0 and the outcome [6] was “inactive”.

With `Cc1ccc(CSc2ncccc2C(=O)O)cc1` the outcome [1] was “inactive”, the fluorescence, percent of control (lower = inhibition) [2] was 67.9% and the GTP binding, percent of control [3] was 199%. The outcome [4] was “inactive”, the GTP binding signal, raw median fluorescence (lower = inhibition) (MCF (arbitrary fluorescence units)) [5] was 284 and the outcome [6] was “inactive”.

`COc1cc(/C=N/NC(=O)c2cc3ccccc3cc2O)ccc1OCCN1CCCCC1` was tested, and the outcome [1] was “inactive”, the fluorescence, percent of control (lower = inhibition) [2] was 39.4% and the GTP binding, percent of control [3] was 91.1%. The outcome [4] was “inactive”, the GTP binding signal, raw median fluorescence (lower = inhibition) (MCF (arbitrary fluorescence units)) [5] was 328 and the outcome [6] was “inactive”.

In the case of `CCN(c1ccc(N=Cc2c(O)n(Cc3ccc(OC)cc3)c(=O)c3ccccc23)cc1)C(C)C`, the outcome [1] is reported as “inactive”, the fluorescence, percent of control (lower = inhibition) [2] is reported as 154% and the GTP binding, percent of control [3] is reported as 196%. For the same compound, the outcome [4] was “inactive”, the GTP binding signal, raw median fluorescence (lower = inhibition) (MCF (arbitrary fluorescence units)) [5] was 452 and the outcome [6] was “inactive”.

In the case of `CCOC(=O)c1cnc2c(C#N)cnn2c1N`, the outcome [1] is reported as “inactive”, the fluorescence, percent of control (lower = inhibition) [2] is reported as 33.6% and the GTP binding, percent of control [3] is reported as 72.1%. For the same compound, the outcome [4] was “inactive”, the GTP binding signal, raw median fluorescence (lower = inhibition) (MCF (arbitrary fluorescence units)) [5] was 167 and the outcome [6] was “inactive”.

With `O=C(O)c1cccc(Oc2ccc([N+](=O)[O-])cc2)c1` the outcome [1] was “inactive”, the fluorescence, percent of control (lower = inhibition) [2] was 62.7% and the GTP binding, percent of control [3] was 61.7%. For the same compound, the outcome [4] was “inactive”, the GTP binding signal, raw median fluorescence (lower = inhibition) (MCF (arbitrary fluorescence units)) [5] was 0 and the outcome [6] was “inactive”.

In the case of `NC(=O)NOCc1ncc(C(F)(F)F)cc1Cl`, the outcome [1] is reported as “inactive”, the fluorescence, percent of control (lower = inhibition) [2] is reported as 36.2% and the GTP binding, percent of control [3] is reported as 81.2%. For the same compound, the outcome [4] was “inactive”, the GTP binding signal, raw median fluorescence (lower = inhibition) (MCF (arbitrary fluorescence units)) [5] was 274 and the outcome [6] was “inactive”.

`O=C(CCc1ccc(S(=O)(=O)NCCc2ccccc2)cc1)Nc1ccc2c(c1)OCO2` was tested, and the outcome [1] was “inactive”, the fluorescence, percent of control (lower = inhibition) [2] was 52.3% and the GTP binding, percent of control [3] was 67.2%. For the same compound, the outcome [4] was “inactive”, the GTP binding signal, raw median fluorescence (lower = inhibition) (MCF (arbitrary fluorescence units)) [5] was 212 and the outcome [6] was “inactive”.

With `Cc1ccc(NC(=S)NNC(=O)c2cn(C)nc2C)cc1` the outcome [1] was “inactive”, the fluorescence, percent of control (lower = inhibition) [2] was 83.7% and the GTP binding, percent of control [3] was 166%. For the same compound, the outcome [4] was “inactive”, the GTP binding signal, raw median fluorescence (lower = inhibition) (MCF (arbitrary fluorescence units)) [5] was 180 and the outcome [6] was “inactive”.

With `COc1ccc(/C=N/NC(=O)CSc2n[nH]c(=O)[nH]c2=O)cc1` the outcome [1] was “inactive”, the fluorescence, percent of control (lower = inhibition) [2] was 53.1% and the GTP binding, percent of control [3] was 69.6%. For the same compound, the outcome [4] was “inactive”, the GTP binding signal, raw median fluorescence (lower = inhibition) (MCF (arbitrary fluorescence units)) [5] was 0 and the outcome [6] was “inactive”.

With `CCOc1nnc(C)c2c(C)n(-c3cccc(Cl)c3)nc12` the outcome [1] was “inactive”, the fluorescence, percent of control (lower = inhibition) [2] was 155% and the GTP binding, percent of control [3] was 168%. For the same compound, the outcome [4] was “inactive”, the GTP binding signal, raw median fluorescence (lower = inhibition) (MCF (arbitrary fluorescence units)) [5] was 312 and the outcome [6] was “inactive”.

With `COc1cc(/C=C2/SC(=Nc3ccc(O)cc3)NC2=O)cc(OC)c1O` the outcome [1] was “inactive”, the fluorescence, percent of control (lower = inhibition) [2] was 39.8% and the GTP binding, percent of control [3] was 84.1%. For the same compound, the outcome [4] was “inactive”, the GTP binding signal, raw median fluorescence (lower = inhibition) (MCF (arbitrary fluorescence units)) [5] was 231 and the outcome [6] was “inactive”.

In the case of `COc1ccc2oc(COc3ccccc3)c(C(=O)O)c2c1`, the outcome [1] is reported as “inactive”, the fluorescence, percent of control (lower = inhibition) [2] is reported as 59.6% and the GTP binding, percent of control [3] is reported as 87.3%. The outcome [4] was “inactive”, the GTP binding signal, raw median fluorescence (lower = inhibition) (MCF (arbitrary fluorescence units)) [5] was 29.6 and the outcome [6] was “inactive”.

For `O=C(O)c1cc(-c2ccc(/C=C3\NC(=O)N(c4ccc(Cl)cc4)C3=O)o2)ccc1Cl`, the outcome [1] was “inactive”, the fluorescence, percent of control (lower = inhibition) [2] was 25.6% and the GTP binding, percent of control [3] was 66.3%. For the same compound, the outcome [4] was “inactive”, the GTP binding signal, raw median fluorescence (lower = inhibition) (MCF (arbitrary fluorescence units)) [5] was 160 and the outcome [6] was “inactive”.

In the case of `Cc1cccc(CNCc2sc(C(=O)O)cc2C)c1`, the outcome [1] is reported as “inactive”, the fluorescence, percent of control (lower = inhibition) [2] is reported as 54.2% and the GTP binding, percent of control [3] is reported as 77.2%. The outcome [4] was “inactive”, the GTP binding signal, raw median fluorescence (lower = inhibition) (MCF (arbitrary fluorescence units)) [5] was 31.9 and the outcome [6] was “inactive”.

With `O=C(O)COc1ccccc1/C=N/Nc1ccc(S(=O)(=O)Nc2ccc(Cl)cc2)cc1[N+](=O)[O-]` the outcome [1] was “inactive”, the fluorescence, percent of control (lower = inhibition) [2] was 28.1% and the GTP binding, percent of control [3] was 79.9%. The outcome [4] was “inactive”, the GTP binding signal, raw median fluorescence (lower = inhibition) (MCF (arbitrary fluorescence units)) [5] was 174 and the outcome [6] was “inactive”.

With `COc1ccccc1OCCn1cc(C(=O)O)c2cc(C)ccc21` the outcome [1] was “inactive”, the fluorescence, percent of control (lower = inhibition) [2] was 62.1% and the GTP binding, percent of control [3] was 212%. The outcome [4] was “inactive”, the GTP binding signal, raw median fluorescence (lower = inhibition) (MCF (arbitrary fluorescence units)) [5] was 57.3 and the outcome [6] was “inactive”.

For `O=C(O)CC/C(=C\c1ccc(N2CCOCC2)c([N+](=O)[O-])c1)c1nc2ccccc2s1`, the outcome [1] was “inactive”, the fluorescence, percent of control (lower = inhibition) [2] was 28.1% and the GTP binding, percent of control [3] was 71.9%. For the same compound, the outcome [4] was “inactive”, the GTP binding signal, raw median fluorescence (lower = inhibition) (MCF (arbitrary fluorescence units)) [5] was 212 and the outcome [6] was “inactive”.

In the case of `C=CCNC(=O)c1cc2c(=O)n3cc(C)ccc3nc2nc1NCC1CCCO1` (stereo not given), the outcome [1] is reported as “inactive”, the fluorescence, percent of control (lower = inhibition) [2] is reported as 51.6% and the GTP binding, percent of control [3] is reported as 58.6%. The outcome [4] was “inactive”, the GTP binding signal, raw median fluorescence (lower = inhibition) (MCF (arbitrary fluorescence units)) [5] was 226 and the outcome [6] was “inactive”.

For `O=C(/C=C/c1c(Cl)nc2ccccn12)N1CCCCC1`, the outcome [1] was “inactive”, the fluorescence, percent of control (lower = inhibition) [2] was 33.3% and the GTP binding, percent of control [3] was 80.9%. The outcome [4] was “inactive”, the GTP binding signal, raw median fluorescence (lower = inhibition) (MCF (arbitrary fluorescence units)) [5] was 245 and the outcome [6] was “inactive”.

For `COc1ccccc1CCNCc1ccc(C(=O)O)s1`, the outcome [1] was “inactive”, the fluorescence, percent of control (lower = inhibition) [2] was 63% and the GTP binding, percent of control [3] was 88.4%. For the same compound, the outcome [4] was “inactive”, the GTP binding signal, raw median fluorescence (lower = inhibition) (MCF (arbitrary fluorescence units)) [5] was 34.1 and the outcome [6] was “inactive”.

`CCOc1cc(/C=N/Nc2nncc(-c3ccccc3)n2)ccc1O` was tested, and the outcome [1] was “inactive”, the fluorescence, percent of control (lower = inhibition) [2] was 37.4% and the GTP binding, percent of control [3] was 75.5%. The outcome [4] was “inactive”, the GTP binding signal, raw median fluorescence (lower = inhibition) (MCF (arbitrary fluorescence units)) [5] was 160 and the outcome [6] was “inactive”.

Reference: PubChem BioAssay
